# Tests used:
# Experiment in all cases: PBM binding z-score (relative to random genomic background probes); higher = stronger binding; sequences stand for … in GC…GCGATTGACAGCGTAGAATGAAGG
# [1] = test system: FXR:RXRa (NR concentration 270 nM, RXRa partner concentration 90 nM)
# How it was run: (§1)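 The probes on custom Agilent 4×180K protein-binding microarrays were double-stranded, with 34-nt variable regions bearing direct-repeat seeds, single-nucleotide variants, half-site ablations and random human genomic background sequences. Incubation lasted 1 h with ligand-free nuclear receptor dimers in PBS pH 7.4, 2% milk, 0.02% Triton X-100, 1 mM DTT, 0.2 mg/mL BSA and 0.4 mg/ml salmon testes DNA. Antibodies against each partner (one per run) detected bound dimers, and fluorescence scans were regression-normalized. Binding z-scores take the random background probes as reference.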
# [2] = test system: LXRa:RXRa (NR concentration 270 nM, RXRa partner concentration 90 nM)
# How it was run: as §1
# [3] = test system: LXRa homodimer (NR concentration 270 nM)
# How it was run: as §1
# [4] = test system: LXRb:RXRa (NR concentration 270 nM, RXRa partner concentration 90 nM)
# How it was run: as §1
# [5] = test system: LXRb homodimer (NR concentration 270 nM)
# How it was run: as §1
# [6] = test system: PPARa:RXRa (NR concentration 270 nM, RXRa partner concentration 90 nM)
# How it was run: as §1
# [7] = test system: PPARg:RXRa (NR concentration 180 nM, RXRa partner concentration 90 nM)
# How it was run: as §1
# [8] = test system: PPARg:RXRa 270nM:90nM, anti-RXR (NR concentration 270 nM, RXRa partner concentration 90 nM)
# How it was run: as §1
# [9] = test system: PPARg:RXRa 30nM:10nM, anti-RXR (NR concentration 30 nM, RXRa partner concentration 10 nM)
# How it was run: as §1
# [10] = test system: PPARg:RXRa 90nM:30nM, anti-RXR (NR concentration 90 nM, RXRa partner concentration 30 nM)
# How it was run: as §1
# [11] = test system: PPARg:RXRa DBDmut IVT, anti-RXR (DBD mutation: RXRa K156A/R161A, NR concentration 270 nM, RXRa partner concentration 90 nM)
# How it was run: as §1
# [12] = test system: PPARg:RXRa IVT, anti-PPARg (NR concentration 270 nM, RXRa partner concentration 90 nM)
# How it was run: as §1
# [13] = test system: PPARg DBDmut:RXRa IVT, anti-PPARg (DBD mutation: PPARg1 K132A/R137A, NR concentration 270 nM, RXRa partner concentration 90 nM)
# How it was run: as §1
# [14] = test system: PPARg DBDmut IVT, anti-PPARg (DBD mutation: PPARg1 K132A/R137A, NR concentration 270 nM)
# How it was run: as §1
# [15] = test system: PPARg homodimer (NR concentration 180 nM)
# How it was run: as §1
# [16] = test system: PXR:RXRa (NR concentration 270 nM, RXRa partner concentration 90 nM)
# How it was run: as §1
# [17] = test system: PXR homodimer (NR concentration 270 nM)
# How it was run: as §1
# [18] = test system: RARa:RXR (NR concentration 270 nM, RXRa partner concentration 90 nM)
# How it was run: as §1
# [19] = test system: RARa homodimer (NR concentration 270 nM)
# How it was run: as §1
# [20] = test system: RARb:RXRa (NR concentration 270 nM, RXRa partner concentration 90 nM)
# How it was run: as §1
Sequence,PBM binding z-score [1],PBM binding z-score [2],PBM binding z-score [3],PBM binding z-score [4],PBM binding z-score [5],PBM binding z-score [6],PBM binding z-score [7],PBM binding z-score [8],PBM binding z-score [9],PBM binding z-score [10],PBM binding z-score [11],PBM binding z-score [12],PBM binding z-score [13],PBM binding z-score [14],PBM binding z-score [15],PBM binding z-score [16],PBM binding z-score [17],PBM binding z-score [18],PBM binding z-score [19],PBM binding z-score [20]
CGTCCAAGGTCAGAGAGATCAGTGAATGCCGAGT,4.93,2.88,0.0283,2.25,0.0679,3.73,2.1,2.59,0.164,1.22,2.6,2.11,0.0329,-0.28,1.89,2.74,0.829,3.01,-0.15,4.62
CCGAGTAGGTTATGGGACATTCAGGCAACGGTGA,0.111,0.356,0.00939,0.277,0.141,0.923,1.53,2.35,0.542,1.74,3.53,2.6,-0.291,-0.241,1.11,-0.0515,0.264,0.315,0.595,0.813
CGAACTAGGTCAGAACAGGACGGTGAAGGATGAT,0.947,0.319,-0.295,-0.0399,-0.471,2.64,4.74,4.11,2.15,3.38,7.03,7.23,1.59,1.11,0.681,0.143,-0.288,0.525,0.0623,2.55
ATACGTAGGTTAAGGGTCATTCAGGTTGGTTCGC,5.1,4.98,2.92,4.46,1.03,5.41,7.56,7.6,6.33,8.26,1.41,3.8,0.783,0.775,3.98,5.7,2.65,6.55,2.24,3.7
CCGACTGGGGCAGAAAGGTTACCGTACCATCCGG,0.26,0.695,-0.0357,1.01,-1.05,2.4,1.54,2.95,0.724,2.38,1.72,2.39,-1.2,-1.01,0.541,1.02,-0.429,1.79,-0.282,1.84
TCGAGTAGGTCACCAATGGGGCATTCAGCTTTCT,3.29,3.16,-0.128,2.79,-0.57,4.45,5.85,5.14,2.8,4.74,5.54,6.57,0.462,0.45,1.71,2.42,-0.543,3.13,-0.919,3.84
ATACCAAGGTGATCGTGAGGTTGTTGATACTAAC,0.619,0.547,0.106,0.338,-0.241,0.626,0.435,0.149,0.0438,0.112,0.768,0.997,0.831,0.892,0.541,0.741,0.299,0.978,0.0495,0.63
TCTTGGAGATCAATAGAGGTTAAGAAAGTGCGCT,1.28,3.82,0.422,2.09,-0.451,1.94,-0.159,1.27,2.09,1.59,0.87,0.273,0.0631,-0.22,0.19,3.33,-0.00174,1.94,0.245,0.9
AGAATGAGGTTCAGATCAGGGAAACAGAATACAT,0.604,0.299,-0.377,0.614,-0.379,1.14,0.585,-0.121,0.313,0.345,-0.151,0.433,1.08,0.118,0.165,0.507,0.222,1.41,0.488,0.706
TCAGACAGGTCAAGGTAACTCAGGTACGCAGTCG,4.86,4.63,0.984,3.22,0.435,4.62,3.57,4.27,3.93,4.13,2.85,2.73,0.0851,0.283,1.88,2.46,0.321,3.37,0.676,4.31
CTCGAAAGGTCGCGCTCAGGTGAGTATACCAAAC,5.56,4.34,0.0163,3.5,0.0326,5.16,3.37,4.57,1.32,2.97,1.22,2.52,1.3,0.149,2.13,3.65,-0.145,4.74,-0.225,4.46
TGTGCTAGGTCAGTTGGTCAGCTAACGAGCTGCC,0.928,0.621,-0.546,-0.0513,0.565,1.23,0.656,1.19,-0.306,0.746,1.29,3.02,-0.307,0.199,0.18,0.0475,-0.625,0.36,-0.296,3.26
CGAACTAGGTCACCGGAAGGTCAAAGTCCGCATG,6.15,5.95,4.65,5.17,0.515,6.04,9.75,7.7,5.33,7.57,7.98,8.54,0.875,0.855,8.74,5.95,2.08,7.52,2.97,5.2
TCATATAGGTAAATGCTAGGTGAAGGTCCGATCT,0.907,0.779,0.342,0.347,0.0631,1.29,0.837,2.13,3.86,2.91,4.03,2.74,1.1,0.608,0.952,0.662,0.475,0.786,1.04,0.552
ACTAGCGGGCCAAGTTTGGGTCACTCAAACAAAG,0.106,-0.183,-0.598,0.723,-0.855,1.5,-0.111,0.168,-0.66,0.126,0.418,0.997,-0.878,-0.789,0.424,0.722,-0.623,1.51,-1.37,1.64
TCTTGTAGATCAAAGGTTACGAAAGCCGAAGCCT,2.01,2.2,0.222,2.27,-0.174,4.71,8.72,8.23,7.86,8.98,2.12,3.96,0.521,0.147,1.11,2.41,-0.449,3.28,-0.123,2.14
AGAACGCGGGCACGCTGAGTTGATAGCAGAGTAG,-0.237,-0.318,-0.326,-0.68,-1.1,-0.532,0.363,-0.844,-0.786,-0.727,0.0817,-0.217,-0.65,-1.15,-0.455,-0.502,-0.289,-0.215,-0.302,0.31
GGAACGAGGGCATTCGGGTTGATAGCATGGCGAT,1.28,1.22,-0.291,0.287,-0.152,1.74,0.887,0.703,-0.367,0.323,2.77,2.27,0.359,-0.376,0.523,3.69,2.77,0.733,-0.569,1.86
TAGCCTAGGTCAGATCCGGCCAGTATACGCTATA,1.78,1.41,-0.272,1.05,-0.172,1.69,0.79,0.773,-0.199,0.368,0.634,1.52,0.095,-0.353,0.289,1.09,-0.796,1.12,-0.924,3.17
TCTTGTAGATCAATAGAGGTTAATAAAGTGCGCT,0.771,5.4,0.943,3.5,-0.00633,1.72,0.484,1.59,2.72,2.15,1.47,1.13,0.628,0.945,0.295,2.84,0.364,1.63,0.341,0.772
ATCGAAAGGTGGAGGTGAGTATAGAGAAAGGGAA,0.433,0.583,-0.00361,0.504,0.617,0.622,0.263,0.302,0.265,0.243,-0.413,0.772,-0.138,-0.168,0.613,0.147,0.659,0.0317,1.06,1.28
CGAACGAGGGCATGAGTTGCTAGCAAATGCCGAT,0.106,0.132,-0.624,0.0886,-1.12,1.35,1.1,1.52,0.000453,0.931,3.04,1.87,-0.188,-0.705,-0.0181,0.336,-0.327,0.293,-0.816,1.82
GCTGCTAGGTCATCTGATGGTCAGCTAAAGCTCG,3.98,3.02,0.182,2.03,0.0879,3.39,1.96,2.82,0.263,1.59,3.87,3.44,-0.368,-0.142,0.777,1.71,-0.679,2.64,-0.43,4.07
TCATATAGGTAAAGAGGTGAAAGTCCGTAAGTTA,1.74,1.63,0.378,1.56,-0.0509,3.46,4.38,4.63,4.83,5,4.95,5.26,1.1,0.188,1.78,1.23,0.825,1.76,1,1.65
CCTCGGAGGACAGAAGGTCAGAGTTGTCCGCTTT,1.19,1.59,0.486,1.21,-0.813,1.88,0.0255,0.907,-0.816,0.173,0.283,0.171,-1.27,-1.42,0.997,1.77,-0.24,2,0.0194,3.16
GGAACGAGGGCAAAGTTGATGGCATCTGTCGACG,1.36,1.13,-0.0159,0.949,-0.264,4.09,6.37,6.89,5.45,6.81,4.48,4.33,0.423,0.295,0.411,1.39,0.213,1.59,-0.52,2.48
GTACCAAGGTGAATAGGCCGTTGATGAGTAGGCG,0.0834,0.126,-0.456,-0.22,-0.582,1.08,0.806,0.724,-0.00292,0.38,1.64,2.14,-0.316,-0.431,0.326,0.0653,-0.287,0.238,0.218,1.36
ATCTCTAGGTAAAAGTTCAGGGAATCCCGAGGAT,1.28,1.71,1.26,1.12,1.04,4.42,8.19,7.53,7.81,8.27,2.01,3.72,1.02,1.51,1.25,1.96,1.15,2.06,1.33,2.62

# Reference: the supplement of paper PMC6555819
